Experimental findings from PubChem BioAssay (EPA / NIEHS) are described below.

Assay [1] concerns the target human Fibroblast Growth Factor Receptor 1 (FGFR1), FGFR1 (gene 2260) (UniProt P11362). Put plainly: NVS_ENZ_hFGFR1: NovaScreen (NVS) Enzymatic Assay for human Fibroblast Growth Factor Receptor 1 (FGFR1) (AID 2283159). An outline of the steps: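 Cell-free recombinant kinase with fluorescent substrate, product separated by electrophoretic mobility shift; read 1 hour after dosing, loss of signal relative to DMSO. Initial screen in duplicate at 25 uM, actives followed in concentration series.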

The target in assay [2] is Histone deacetylase 3 (Homo sapiens) (UniProt O15379). Put plainly: NVS_ENZ_hHDAC3: NovaScreen (NVS) Enzymatic Assay for human Histone Deacetylase 3 (HDAC3) (AID 2283163). The procedure, abridged:
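Recombinant human HDAC3 with fluorescent substrate, 1 h after dosing; product separated from substrate by electrophoretic mobility shift and read by fluorescence. Primary screen at 25 uM in duplicate; actives (e.g. ≥30% inhibition) retested in concentration-response up to 50 uM.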

Assay [3] has as its target Protein deacetylase HDAC6 (Homo sapiens) (UniProt Q9UBN7). Put plainly: NVS_ENZ_hHDAC6: NovaScreen (NVS) Enzymatic Assay for human Histone Deacetylase 6 (HDAC6) (AID 2283164). An outline of the steps: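 Recombinant human HDAC6 with fluorescent substrate, 1 h; product separated from substrate by electrophoretic mobility shift. Primary screen in duplicate at 25 uM; actives retested singly in concentration-response up to 50 uM, fitted relative to DMSO.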

The target in assay [4] is human c-Jun N-terminal Kinases (JNK2), MAPK9 (gene 5601) (UniProt P45984). Description: NVS_ENZ_hJNK2: NovaScreen (NVS) Enzymatic Assay for human c-Jun N-terminal Kinases (JNK2) (AID 2283171). The procedure, abridged: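 Cell-free recombinant human JNK2 activity assay; fluorescent substrate and product separated by electrophoretic mobility shift, read 1 h after dosing. Primary duplicate screen at 25 uM; actives run in concentration-response up to 50 uM, relative to DMSO.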
Sequence of human c-Jun N-terminal Kinases (JNK2), MAPK9 (gene 5601) (P45984 whole entry, looked up): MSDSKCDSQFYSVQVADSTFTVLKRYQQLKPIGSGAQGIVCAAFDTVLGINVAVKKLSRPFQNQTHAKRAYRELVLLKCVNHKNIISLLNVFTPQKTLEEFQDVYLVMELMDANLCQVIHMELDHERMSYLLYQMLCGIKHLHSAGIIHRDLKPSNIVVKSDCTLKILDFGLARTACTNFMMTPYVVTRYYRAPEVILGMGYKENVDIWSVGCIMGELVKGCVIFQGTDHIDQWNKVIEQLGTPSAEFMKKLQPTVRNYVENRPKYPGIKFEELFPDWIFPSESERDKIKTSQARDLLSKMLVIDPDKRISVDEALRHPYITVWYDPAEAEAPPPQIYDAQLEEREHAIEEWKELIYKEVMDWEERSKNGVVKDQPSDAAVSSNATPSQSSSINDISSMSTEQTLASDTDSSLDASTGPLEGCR

Assay [5] concerns the target Mitogen-activated protein kinase 3 (Homo sapiens) (UniProt P27361). Description: NVS_ENZ_hMAPK3: NovaScreen (NVS) Enzymatic Assay for human Mitogen-Activated Protein Kinase 3 (MAPK 3) (AID 2283177). An outline of the steps: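 Cell-free enzymatic assay with recombinant protein and specific substrate; fluorescence and electrophoretic mobility shift read-out 1 h after dosing. Primary screen duplicate at 25 uM; actives then run in concentration-response up to 50 uM, loss of signal versus DMSO.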

Assay [6] concerns the target human Dual Specificity Protein Phosphatase 3 (DUSP3), DUSP3 (gene 1845) (UniProt P51452). Description: NVS_ENZ_hDUSP3: NovaScreen (NVS) Enzymatic Assay for human Dual Specificity Protein Phosphatase 3 (DUSP3) (AID 2283152). The procedure, abridged: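 Cell-free assay with recombinant human DUSP3 and fluorogenic substrate, read by fluorescence intensity. Primary screen ran duplicate at 25 uM; actives followed up in concentration series; loss of signal versus DMSO scored.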

Assay [7] concerns the target human Mitogen-Activated Protein Kinase 1 (MAPK 1), MAPK1 (gene 5594) (UniProt P28482). Put plainly: NVS_ENZ_hMAPK1: NovaScreen (NVS) Enzymatic Assay for human Mitogen-Activated Protein Kinase 1 (MAPK 1) (AID 2283175). The procedure, abridged: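 Cell-free recombinant human MAPK1 enzymatic assay, fluorescence/electrophoretic mobility shift read at 1 h; loss of signal vs DMSO. Primary screen in duplicate at 25 uM; actives (e.g. ≥30% inhibition) run as concentration-response up to 50 uM.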

Assay [8] deals with human MAP Kinase-Activated Protein Kinase 2 (MAPKAPK2), MAPKAPK2 (gene 9261) (UniProt P49137). Put plainly: NVS_ENZ_hMAPKAPK2: NovaScreen (NVS) Enzymatic Assay for human MAP Kinase-Activated Protein Kinase 2 (MAPKAPK2) (AID 2283178). The procedure, abridged:
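Cell-free recombinant human MAPKAPK2 activity measured by fluorescence with electrophoretic mobility shift separation of substrate and product, 1 hr after dosing. Loss of signal versus DMSO; primary screen at 25 uM, concentration-response up to 50 uM.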

Assay [9] has as its target human Esterase Plasma (ES), BCHE (gene 590) (UniProt P06276). Description: NVS_ENZ_hES: NovaScreen (NVS) Enzymatic Assay for human Esterase Plasma (ES) (AID 2283157). An outline of the steps:
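Chemicals were added to plasma-extracted human enzyme in a cell-free format, and activity was read colorimetrically after 0.25 hour. Activity loss was referenced to DMSO; concentration-response top dose was 50 uM.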

Assay [10] has as its target human Elastase, ELANE (gene 1991) (UniProt P08246). Description: NVS_ENZ_hElastase: NovaScreen (NVS) Enzymatic Assay for human Elastase (AID 2283153). The procedure, abridged:
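Cell-free elastase from human neutrophils, 1.5 h after dosing, activity read by absorbance. Primary screen in duplicate at 25 uM; hits (e.g., 30% inhibition) rerun in singleton concentration-response up to 50 uM, fitted versus DMSO.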

Assay [11] concerns the target human Ephrin type-B Receptor 2 (EphB2), EPHB2 (gene 2048) (UniProt P29323). Put plainly: NVS_ENZ_hEphB2: NovaScreen (NVS) Enzymatic Assay for human Ephrin type-B Receptor 2 (EphB2) (AID 2283156). An outline of the steps: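 Recombinant kinase with fluorescent substrate, product separated by electrophoretic mobility shift, read 1 h after dosing. Duplicate 25 uM screen, then singleton concentration-response to 50 uM max; loss of signal versus DMSO.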

The target in assay [12] is Collagenase 3 (Homo sapiens) (UniProt P45452). Put plainly: NVS_ENZ_hMMP13: NovaScreen (NVS) Enzymatic Assay for human Matrix Metalloproteinase-13 (MMP13) (AID 2283182). An outline of the steps: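 Recombinant MMP13 cleaving fluorescent substrate, cell-free, measured 1 h after dosing. Primary duplicate screen at 25 uM; actives tested in concentration-response up to 50 uM; loss of signal relative to DMSO.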

For assay [13], the target named is human Ephrin type-A Receptor 2 (EphA2), EPHA2 (gene 1969) (UniProt P29317). Put plainly: NVS_ENZ_hEphA2: NovaScreen (NVS) Enzymatic Assay for human Ephrin type-A Receptor 2 (EphA2) (AID 2283155). An outline of the steps:
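Cell-free recombinant EphA2 kinase with specific substrate, 1 h, fluorescence with electrophoretic mobility-shift separation of substrate and product. Primary screen at 25 uM in duplicate; hits retested in singleton concentration-response up to 50 uM, referenced to DMSO.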

The target of assay [14] is human Ephrin type-A Receptor 1 (EphA1), EPHA1 (gene 2041) (UniProt P21709). Description: NVS_ENZ_hEphA1: NovaScreen (NVS) Enzymatic Assay for human Ephrin type-A Receptor 1 (EphA1) (AID 2283158).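 Also: activity is signal loss versus DMSO meaning EphA1 kinase inhibition.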 An outline of the steps:
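Recombinant kinase, fluorescent substrate, mobility-shift separation, fluorescence read at 1 h. Single-point duplicates at 25 uM; hits (e.g., ≥30% inhibition) run singleton concentration-response, max 50 uM. DMSO = negative control/baseline.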

The target in assay [15] is Glycogen synthase kinase-3 beta (Homo sapiens) (UniProt P49841). Put plainly: NVS_ENZ_hGSK3b: NovaScreen (NVS) Enzymatic Assay for human Glycogen Synthase Kinase-3 beta (GSK3b) (AID 2283165). The procedure, abridged: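 Recombinant enzyme with specific fluorescent substrate, 1 h, product separated by electrophoretic mobility shift. Primary duplicate screen at 25 uM; actives (e.g. 30% inhibition) followed in singleton concentration-response to 50 uM. Signal loss fitted versus DMSO.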

The target of assay [16] is human Casein Kinase 1-delta (CK1D), CSNK1D (gene 1453) (UniProt P48730). Put plainly: NVS_ENZ_hCK1D: NovaScreen (NVS) Enzymatic Assay for human Casein Kinase 1-delta (CK1D) (AID 2283148). An outline of the steps:
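Recombinant human CK1-delta, cell-free; fluorescent substrate with electrophoretic mobility-shift separation of product, read 1 h after dosing. Single 25 uM duplicate screen, then concentration-response up to 50 uM; loss of signal vs DMSO.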

Assay [17] has as its target human MET Proto-Oncogene, Receptor Tyrosine Kinase (MET), MET (gene 4233) (UniProt P08581). Description: NVS_ENZ_hMet: NovaScreen (NVS) Enzymatic Assay for human MET Proto-Oncogene, Receptor Tyrosine Kinase (MET) (AID 2283180). An outline of the steps:
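Cell-free MET kinase assay using recombinant protein and fluorescent substrate, with mobility-shift separation; read 1 h after dosing. Primary duplicate at 25 uM; actives in singleton concentration-response to 50 uM maximum. Signal loss versus DMSO.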

Results filed as inconclusive are left out. Active and inactive are the calls of the source. The calls were made as follows: active = hit-call score of the fitted dose curve at least 0.9, where 1 is the maximum; inconclusive = response in the unintended direction; inactive = score below 0.9.

Sequence of human Dual Specificity Protein Phosphatase 3 (DUSP3), DUSP3 (gene 1845) (P51452 whole entry, looked up): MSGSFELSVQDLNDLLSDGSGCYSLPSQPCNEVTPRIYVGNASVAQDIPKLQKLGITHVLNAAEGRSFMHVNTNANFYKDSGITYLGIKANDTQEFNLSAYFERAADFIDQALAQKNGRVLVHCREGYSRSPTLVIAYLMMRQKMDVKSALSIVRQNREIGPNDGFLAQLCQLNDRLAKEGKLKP
Sequence of Mitogen-activated protein kinase 3 (Homo sapiens) (P27361 whole entry, looked up): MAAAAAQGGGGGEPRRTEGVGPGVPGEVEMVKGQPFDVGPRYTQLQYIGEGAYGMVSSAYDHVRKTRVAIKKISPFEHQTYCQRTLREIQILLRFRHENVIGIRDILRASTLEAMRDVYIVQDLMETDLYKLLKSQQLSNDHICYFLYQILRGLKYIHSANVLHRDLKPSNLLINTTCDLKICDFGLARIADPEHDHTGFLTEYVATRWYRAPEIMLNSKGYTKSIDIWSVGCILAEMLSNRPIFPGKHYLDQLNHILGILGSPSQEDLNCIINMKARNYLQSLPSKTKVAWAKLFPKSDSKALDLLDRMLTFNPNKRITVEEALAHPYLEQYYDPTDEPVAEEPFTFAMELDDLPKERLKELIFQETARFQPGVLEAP
Sequence of human Esterase Plasma (ES), BCHE (gene 590) (P06276 whole entry, looked up): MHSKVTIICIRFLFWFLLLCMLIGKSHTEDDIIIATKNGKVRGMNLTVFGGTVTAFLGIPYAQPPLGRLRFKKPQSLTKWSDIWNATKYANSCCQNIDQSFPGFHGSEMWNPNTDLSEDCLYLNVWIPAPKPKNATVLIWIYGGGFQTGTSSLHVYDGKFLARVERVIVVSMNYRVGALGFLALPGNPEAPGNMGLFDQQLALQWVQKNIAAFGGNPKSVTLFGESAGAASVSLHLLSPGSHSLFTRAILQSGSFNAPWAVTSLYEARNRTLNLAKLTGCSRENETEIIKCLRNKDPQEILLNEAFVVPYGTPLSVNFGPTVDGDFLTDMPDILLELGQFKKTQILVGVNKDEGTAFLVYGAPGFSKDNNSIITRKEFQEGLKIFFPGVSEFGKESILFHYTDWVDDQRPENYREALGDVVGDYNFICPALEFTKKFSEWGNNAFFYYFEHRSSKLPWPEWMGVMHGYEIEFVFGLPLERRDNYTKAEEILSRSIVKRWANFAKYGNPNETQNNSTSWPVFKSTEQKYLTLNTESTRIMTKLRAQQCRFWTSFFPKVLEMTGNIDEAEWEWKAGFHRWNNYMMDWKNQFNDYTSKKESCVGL
Sequence of human Ephrin type-A Receptor 2 (EphA2), EPHA2 (gene 1969) (P29317 whole entry, looked up): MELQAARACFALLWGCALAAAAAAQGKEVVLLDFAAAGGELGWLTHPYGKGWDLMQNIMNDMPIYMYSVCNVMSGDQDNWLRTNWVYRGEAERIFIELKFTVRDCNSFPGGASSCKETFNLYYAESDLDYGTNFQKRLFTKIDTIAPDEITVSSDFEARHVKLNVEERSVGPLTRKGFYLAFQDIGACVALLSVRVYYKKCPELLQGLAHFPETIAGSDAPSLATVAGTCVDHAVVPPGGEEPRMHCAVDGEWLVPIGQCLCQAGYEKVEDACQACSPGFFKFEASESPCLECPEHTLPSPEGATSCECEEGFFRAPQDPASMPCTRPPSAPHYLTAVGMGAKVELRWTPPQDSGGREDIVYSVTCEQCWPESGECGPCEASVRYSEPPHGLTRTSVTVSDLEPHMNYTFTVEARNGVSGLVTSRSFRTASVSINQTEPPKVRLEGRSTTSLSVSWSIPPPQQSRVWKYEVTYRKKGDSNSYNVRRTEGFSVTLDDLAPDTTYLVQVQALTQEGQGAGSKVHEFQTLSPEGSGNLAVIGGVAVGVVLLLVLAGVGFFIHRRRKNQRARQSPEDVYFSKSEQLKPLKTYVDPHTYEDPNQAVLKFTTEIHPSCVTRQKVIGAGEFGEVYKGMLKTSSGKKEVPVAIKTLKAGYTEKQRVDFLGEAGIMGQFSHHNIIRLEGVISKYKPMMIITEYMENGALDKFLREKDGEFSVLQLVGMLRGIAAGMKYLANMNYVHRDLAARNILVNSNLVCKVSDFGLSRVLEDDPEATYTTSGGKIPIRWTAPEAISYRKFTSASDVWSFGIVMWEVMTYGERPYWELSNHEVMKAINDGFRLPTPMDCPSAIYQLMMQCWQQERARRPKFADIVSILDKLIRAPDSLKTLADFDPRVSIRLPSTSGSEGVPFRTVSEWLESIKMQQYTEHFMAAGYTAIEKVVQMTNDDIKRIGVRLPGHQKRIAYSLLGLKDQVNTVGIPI
Sequence of human Mitogen-Activated Protein Kinase 1 (MAPK 1), MAPK1 (gene 5594) (P28482 whole entry, looked up): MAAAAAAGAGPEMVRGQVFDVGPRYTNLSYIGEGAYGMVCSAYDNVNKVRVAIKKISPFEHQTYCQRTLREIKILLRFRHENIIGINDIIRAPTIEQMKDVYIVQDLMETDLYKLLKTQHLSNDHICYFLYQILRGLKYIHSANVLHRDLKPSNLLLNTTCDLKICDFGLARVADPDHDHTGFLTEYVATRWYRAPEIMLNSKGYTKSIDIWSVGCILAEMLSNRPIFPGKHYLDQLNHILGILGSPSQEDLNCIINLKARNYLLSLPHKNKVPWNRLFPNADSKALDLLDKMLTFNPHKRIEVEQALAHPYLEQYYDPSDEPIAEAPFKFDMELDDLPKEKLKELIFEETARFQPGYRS
Sequence of Histone deacetylase 3 (Homo sapiens) (O15379 whole entry, looked up): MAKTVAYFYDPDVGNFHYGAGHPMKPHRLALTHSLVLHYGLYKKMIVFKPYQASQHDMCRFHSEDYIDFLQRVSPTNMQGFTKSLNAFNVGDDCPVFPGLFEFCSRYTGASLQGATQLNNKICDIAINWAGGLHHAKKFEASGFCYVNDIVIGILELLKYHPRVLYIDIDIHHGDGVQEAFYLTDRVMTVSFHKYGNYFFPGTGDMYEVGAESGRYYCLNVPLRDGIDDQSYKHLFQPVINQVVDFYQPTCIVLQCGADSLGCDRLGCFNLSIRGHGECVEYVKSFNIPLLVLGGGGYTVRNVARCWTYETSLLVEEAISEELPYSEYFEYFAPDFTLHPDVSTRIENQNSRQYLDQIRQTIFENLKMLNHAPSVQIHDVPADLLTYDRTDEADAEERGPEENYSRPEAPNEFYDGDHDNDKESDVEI
Sequence of Protein deacetylase HDAC6 (Homo sapiens) (Q9UBN7 whole entry, looked up): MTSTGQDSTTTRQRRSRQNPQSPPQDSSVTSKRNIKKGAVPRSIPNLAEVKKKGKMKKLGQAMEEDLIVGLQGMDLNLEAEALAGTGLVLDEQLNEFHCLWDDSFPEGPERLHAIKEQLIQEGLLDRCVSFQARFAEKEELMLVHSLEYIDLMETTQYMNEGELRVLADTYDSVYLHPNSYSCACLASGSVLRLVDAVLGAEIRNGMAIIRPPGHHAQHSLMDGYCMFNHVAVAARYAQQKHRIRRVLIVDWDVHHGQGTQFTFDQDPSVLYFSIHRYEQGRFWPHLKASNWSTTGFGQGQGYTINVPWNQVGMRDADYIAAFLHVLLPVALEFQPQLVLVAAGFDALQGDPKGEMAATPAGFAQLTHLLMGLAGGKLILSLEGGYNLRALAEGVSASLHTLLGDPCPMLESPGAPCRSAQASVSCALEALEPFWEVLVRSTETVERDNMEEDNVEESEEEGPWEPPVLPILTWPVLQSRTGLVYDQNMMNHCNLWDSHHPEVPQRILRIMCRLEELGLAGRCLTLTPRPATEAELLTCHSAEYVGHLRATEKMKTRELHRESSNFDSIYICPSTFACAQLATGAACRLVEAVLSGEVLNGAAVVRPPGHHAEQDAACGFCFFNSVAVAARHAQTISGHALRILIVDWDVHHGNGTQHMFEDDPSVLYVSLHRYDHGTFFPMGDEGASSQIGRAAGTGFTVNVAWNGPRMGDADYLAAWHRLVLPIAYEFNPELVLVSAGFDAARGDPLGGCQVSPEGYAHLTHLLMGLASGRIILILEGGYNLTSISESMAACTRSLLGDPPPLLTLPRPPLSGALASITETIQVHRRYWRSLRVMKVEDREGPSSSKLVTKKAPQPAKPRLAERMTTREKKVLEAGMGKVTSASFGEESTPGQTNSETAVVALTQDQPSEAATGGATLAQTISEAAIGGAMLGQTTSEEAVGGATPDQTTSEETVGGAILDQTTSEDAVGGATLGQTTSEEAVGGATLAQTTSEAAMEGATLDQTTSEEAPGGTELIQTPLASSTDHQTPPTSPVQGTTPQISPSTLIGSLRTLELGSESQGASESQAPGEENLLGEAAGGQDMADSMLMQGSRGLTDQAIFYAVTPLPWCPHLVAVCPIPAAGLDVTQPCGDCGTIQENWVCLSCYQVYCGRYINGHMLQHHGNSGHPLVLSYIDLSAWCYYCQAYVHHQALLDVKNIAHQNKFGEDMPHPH
Sequence of human MAP Kinase-Activated Protein Kinase 2 (MAPKAPK2), MAPKAPK2 (gene 9261) (P49137 whole entry, looked up): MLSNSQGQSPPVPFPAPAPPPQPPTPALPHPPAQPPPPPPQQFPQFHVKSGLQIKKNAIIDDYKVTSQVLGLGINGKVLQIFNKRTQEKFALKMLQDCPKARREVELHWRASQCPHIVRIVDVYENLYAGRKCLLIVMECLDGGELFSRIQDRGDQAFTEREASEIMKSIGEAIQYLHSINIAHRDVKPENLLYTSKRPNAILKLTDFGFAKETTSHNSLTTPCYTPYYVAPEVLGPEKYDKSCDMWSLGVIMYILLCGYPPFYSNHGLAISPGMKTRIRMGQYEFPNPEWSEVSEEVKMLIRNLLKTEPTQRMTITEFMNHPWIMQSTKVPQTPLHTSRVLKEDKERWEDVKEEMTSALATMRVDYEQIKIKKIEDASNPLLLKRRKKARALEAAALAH

The AC50 is the concentration at which the activity in the assay is half-maximal. In the case of `O=C1C2CC=CCC2C(=O)N1SC(Cl)(Cl)Cl` (stereo unspecified), the result in [1] and in assay [4] was inactive. In addition, the concentration at half-maximal activity (AC50) was 7.99 µM (active) in assay [2] and 16.7 µM (active) in assay [3].
For `COC(=O)NS(=O)(=O)c1ccc(N)cc1`, the outcome in assay [4] and in [5] was inactive.
In the case of `N#Cc1c(Cl)cccc1Cl`, the call in [5] was inactive.
In the case of `CCCC(=NOCC)C1=C(O)CC(CC(C)SCC)CC1=O` (stereo unspecified), the compound was classed as inactive in assay [6] and in assay [8]. Further, in assay [7], the concentration at half-maximal activity (AC50) was 14.1 µM (active).
On to `Cc1nc(N(C)C)nc(OC(=O)N(C)C)c1C`, for which, in assay [9], the half-maximal activity concentration (AC50) was 16.9 µM (active).
In the case of `O=c1n(Cl)c(=O)n(Cl)c(=O)n1Cl`, in assay [10], the outcome was inactive.
For the compound `COP(=S)(OC)SCn1nnc2ccccc2c1=O`, the compound was called inactive in [3] and in [5].
Take `COC(=O)N(C(=O)N1CO[C@@]2(C(=O)OC)Cc3cc(Cl)ccc3C2=N1)c1ccc(OC(F)(F)F)cc1`: the result in [6] and in [11] was inactive.
Turning to `CC1(C)C(C=C(Cl)Cl)C1C(=O)OC(C#N)c1cccc(Oc2ccccc2)c1` (stereo unspecified), the results for the AC50 in assay [6] and in [12] were 3.06 µM (active) and 11.8 µM (active), respectively.
Regarding `CC(C)NC(=O)N1CC(=O)N(c2cc(Cl)cc(Cl)c2)C1=O`, the outcome in assay [13] was inactive.
In the case of `CC(C)C1(C)N=C(c2ncccc2C(=O)O)NC1=O` (stereo unspecified), in [7], the outcome was inactive.
With `O=C(O)c1c(Cl)ccc2cc(Cl)cnc12`, in assay [9], the AC50 is 8.48 µM (active).
Consider `Nc1c(Cl)c(Cl)nc(C(=O)O)c1Cl`, for which the compound was called inactive in assay [4].
`Clc1nc(Cl)nc(Nc2ccccc2Cl)n1`: the result in assay [13], in assay [14], in [2], in [15], in [5] and in [8] was inactive. In addition, in assay [12], the compound was classed as inactive.
Take `CN/C(=N\[N+](=O)[O-])NCc1cnc(Cl)s1`: the compound was called inactive in [16]. For the same compound, the AC50 in assay [17] is 22.2 µM (active).
